Assay outcomes deposited in PubChem BioAssay by National Center for Advancing Translational Sciences (NCATS).
Only some compounds are listed: those with a hit (about 9% of all), similar ones and a draw of the others.
HPGD inh – qHTS Assay for Inhibitors of HPGD (15-Hydroxyprostaglandin Dehydrogenase) | 15-hydroxyprostaglandin dehydrogenase [NAD(+)] (Homo sapiens), P15428 | purified HPGD, NADH fluorescence kinetic, PGE2 substrate | Potency, µM, actives largely listed as inhibitors | 150,000 tested, 4.3% active; active = well fitted inhibition curve with a large enough effect, not every such curve was filed as active; inconclusive = small, poorly fitted or top-dose-only effect, or another doubt; inactive = no such curve, though single readings can be large or run the other way
Target sequence (P15428 whole entry, looked up): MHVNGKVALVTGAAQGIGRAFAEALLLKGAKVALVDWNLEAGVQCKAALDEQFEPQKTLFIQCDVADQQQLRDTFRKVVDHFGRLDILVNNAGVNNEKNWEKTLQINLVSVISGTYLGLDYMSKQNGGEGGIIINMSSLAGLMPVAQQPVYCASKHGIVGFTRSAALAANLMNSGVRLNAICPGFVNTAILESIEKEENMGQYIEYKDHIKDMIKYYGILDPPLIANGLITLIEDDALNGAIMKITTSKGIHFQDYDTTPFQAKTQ
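20 nM HPGD preincubated 15 min at room temperature with compound in 50 mM Tris-HCl pH 8, 0.01% Tween 20. Started with 1 mM NAD+ and 30 uM prostaglandin E2; NADH fluorescence (360/450 nm) read 5 times over 30-s intervals, last minus first.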
LMNA splice mod – qHTS Assay for Modulators of Lamin A Splicing. HeLa LMNA splicing GFP/RFP minigene ratio, 48 h. AID 1487, 2009. 200,000 tested, 0.01% active. Potency, µM (highest dose often 46.1 µM), hits mostly inhibitors; active = well fitted inhibition curve with a large enough effect in the signal ratio, with a control signal flat, not every such curve was filed as active; inconclusive = small, poorly fitted or top-dose-only effect, or effect the other way, or a change in a side signal; the % refers to the signal ratio
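Read-out is the ratio of GFP to DsRed2 object intensity, acquired by 488 nm laser-scanning cytometry on HeLa lamin A-EGFP minigene reporter cells. Compound incubation 48 hrs at 37 °C in Opti-MEM with 2% FBS; DMSO 0.5% final.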
HTT ATP protect – qHTS Multiplex Assay to Identify Dual Action Probes in a Cell Model of Huntington: Cytoprotection (ATP); PC12 HTT-Q103 induced, cytoprotection, ATP luminescence, 40 h; Potency, µM (top dose mostly 56.4 µM), actives largely listed as activators; 230,000 tested, 0.14% active; note: nearly all actives have a fitted effect of over 45% in size
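PC12 cells with ecdysone-inducible HTT exon 1 Q103-GFP, induced with 100 nM tebufenozide and co-treated with library compounds in a dose series (1536-well, 1500 cells/well). Cytoprotection read as ATP content by ATPlite luminescence.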
Luc counter – Counterscreen for Luciferase (Kinase-Glo TM) Inhibition | Luciferin 4-monooxygenase (Photuris pensylvanica), Q27757 | Kinase-Glo luciferase, ATP luminescence, 8 min | Potency, µM (titrated, usually from 38.3 µM), actives largely listed as inhibitors | 200,000 tested, 0.28% active; note: nearly all actives have a fitted effect of over 60% in size
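Light output from Kinase-Glo luciferase with luciferin and 10 uM ATP in 50 mM imidazole pH 7.2, KCl, MgCl2, Tween 20, BSA; compound pin-delivered, 8-min ambient incubation, then luminescence read.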
HttQ103 aggreg – qHTS Multiplex Assay to Identify Dual Action Probes in a Cell Model of Huntington: Aggregate Formation (GFP); PC12 HttQ103-GFP aggregates, Acumen cytometry, 40 h; Potency, µM (doses to about 46.1 µM), most hits filed as inhibitors; 220,000 tested, 1.1% active; note: nearly all actives have a fitted effect of over 60% in size
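Ecdysone-promoter PC12 model expressing HTT exon 1 Q103 fused to GFP, induced by tebufenozide at 100 nM final. Compounds titrated; aggregates sized 1–25 µm scored on a 488 nm laser cytometer.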
ALDH1A1 inh – qHTS Assay for Inhibitors of Aldehyde Dehydrogenase 1 (ALDH1A1); Aldehyde dehydrogenase 1A1 (Homo sapiens), P00352; Purified ALDH1A1, NADH fluorescence, propionaldehyde substrate; Potency, µM (titrated, usually from 75.3 µM), usual class: inhibitors; 220,000 tested, 7.3% active; AID 1030, 2008; active = well fitted inhibition curve with a large enough effect, not every such curve was filed as active; inconclusive = small, poorly fitted or top-dose-only effect, or another doubt; inactive = no such curve, though single readings can be large or run the other way
Target sequence (P00352 whole entry, looked up): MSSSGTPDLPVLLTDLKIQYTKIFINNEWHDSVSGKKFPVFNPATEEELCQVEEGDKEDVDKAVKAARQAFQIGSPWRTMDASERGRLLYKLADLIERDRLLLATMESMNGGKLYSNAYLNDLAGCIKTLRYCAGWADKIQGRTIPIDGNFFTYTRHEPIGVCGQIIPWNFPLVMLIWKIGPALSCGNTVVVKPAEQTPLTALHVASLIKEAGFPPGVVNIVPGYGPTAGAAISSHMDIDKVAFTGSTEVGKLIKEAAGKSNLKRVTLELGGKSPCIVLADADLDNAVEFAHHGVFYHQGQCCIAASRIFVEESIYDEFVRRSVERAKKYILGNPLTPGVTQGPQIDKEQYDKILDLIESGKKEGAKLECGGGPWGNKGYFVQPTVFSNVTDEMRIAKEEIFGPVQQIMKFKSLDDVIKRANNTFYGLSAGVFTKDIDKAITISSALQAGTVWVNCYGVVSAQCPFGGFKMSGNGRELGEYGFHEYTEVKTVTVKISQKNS
A number is an active result; [ ] = remark or other dose. Unless noted, calls come from the whole dose curve; as a rule, active = well fitted curve in the direction sought with a large enough effect; inconclusive = small, poorly fitted or top-dose-only effect, or another doubt; inactive = no such curve, though single readings can be large; an effect the other way counts as inactive or inconclusive.

What do the screens show for `O=C(C1=COCCO1)N1CCN(C(c2ccccc2)c2ccccc2)CC1`?
HPGD inh: inactive; LMNA splice mod: inactive; HTT ATP protect: inactive[10 µM]; Luc counter: inactive; HttQ103 aggreg: inactive; ALDH1A1 inh: 8.9µM

Results for CCCCCc1ccc(CC(=O)O)cc1 ?
LMNA splice mod: inactive; HTT ATP protect: inactive; HttQ103 aggreg: inactive; ALDH1A1 inh: inconclusive

What do the screens show for `COCCN(Cc1ccco1)C(=O)Cn1ncc2c(=O)oc3ccccc3c21`?
HTT ATP protect: inactive[10 µM]; HttQ103 aggreg: inactive[9.22 µM]

How did CC1=C(n2nnc3ccccc32)C(c2ccccc2)C(C#N)=C(N)O1 (configuration not stated) do in these assays?
HPGD inh: inconclusive; LMNA splice mod: inactive; HTT ATP protect: inactive; Luc counter: inactive; HttQ103 aggreg: inactive; ALDH1A1 inh: 13µM

What do the screens show for `CCOC(=O)C1=C(c2ccccc2)OC(N)=C(C#N)C1c1ccncc1` (configuration not stated)?
HTT ATP protect: inactive[10 µM]; Luc counter: inactive; HttQ103 aggreg: inactive[9.22 µM]; ALDH1A1 inh: inconclusive

Results for Cc1sc2nc(C)n(/N=C/c3ccc(O)cc3)c(=O)c2c1C ?
HPGD inh: inactive; LMNA splice mod: inactive; HTT ATP protect: inactive; Luc counter: inactive; HttQ103 aggreg: inactive; ALDH1A1 inh: inconclusive

What do the screens show for `Cc1cccn2c(=O)c(/C=C(\C#N)C(=O)NCc3ccco3)c(N3CCCC(C)C3)nc12` (configuration not stated)?
HPGD inh: 16µM; LMNA splice mod: inactive; HTT ATP protect: inactive[10 µM]; Luc counter: inactive; HttQ103 aggreg: inactive; ALDH1A1 inh: 25µM

How did O=C(NCc1ccc2c(c1)OCO2)C1CCN(S(=O)(=O)N2CCCCC2)CC1 do in these assays?
HPGD inh: inactive; LMNA splice mod: inconclusive; Luc counter: inactive; HttQ103 aggreg: inactive; ALDH1A1 inh: 5µM

How did O=C1NC(C(=O)O)=CC(c2ccc([N+](=O)[O-])cc2)N1 (configuration not stated) do in these assays?
HTT ATP protect: inactive[10 µM]; HttQ103 aggreg: inactive[9.22 µM]; ALDH1A1 inh: 14µM

How did COC(=O)CCC(=O)OC1(C)C(=O)C2=CN(Cc3ccc(OC)cc3)C(c3ccc(OC)cc3)=CC2=C(Br)C1=O (configuration not stated) do in these assays?
HPGD inh: inactive; LMNA splice mod: inactive[9.22 µM]; HTT ATP protect: inactive[10 µM]; Luc counter: inactive[7.66 µM]; ALDH1A1 inh: 3.2µM

How did CC(NC(=O)CSc1nnc(CC(=O)Nc2ccc(Cl)c(Cl)c2)n1C)c1ccccc1 (configuration not stated) do in these assays?
HPGD inh: 28.2µM; LMNA splice mod: inactive; HTT ATP protect: inactive[10 µM]; Luc counter: inactive; HttQ103 aggreg: inactive; ALDH1A1 inh: inconclusive

Results for CCOc1ccc(NC(=O)C2CCC(N3C(=O)C4CC=CCC4C3=O)CC2)cc1 (configuration not stated) ?
HPGD inh: inactive; LMNA splice mod: inconclusive; HTT ATP protect: inactive; Luc counter: inactive; HttQ103 aggreg: inactive; ALDH1A1 inh: 4µM

Results for COc1ccc(N2CCN(C(=O)CCCOc3cc(=O)n(C)c4ccccc34)CC2)cc1 ?
HPGD inh: inactive; LMNA splice mod: inactive; HTT ATP protect: inactive; Luc counter: inactive; HttQ103 aggreg: inactive; ALDH1A1 inh: inactive

How did CCOc1ccccc1N(CC(=O)Nc1ccc(S(=O)(=O)N2CCOCC2)cc1)S(=O)(=O)c1ccccc1 do in these assays?
HPGD inh: inactive; LMNA splice mod: inactive; HTT ATP protect: inactive; Luc counter: inactive; HttQ103 aggreg: inconclusive; ALDH1A1 inh: inactive

What do the screens show for `CCc1cc(/C(Cc2ccc3ccccc3n2)=N\O)c(O)cc1O`?
HPGD inh: inactive; LMNA splice mod: inactive; HTT ATP protect: inactive[0.074 µM]; Luc counter: inactive; HttQ103 aggreg: inactive; ALDH1A1 inh: inactive

Results for Fc1ccc(-c2cc(-c3ccccc3)nc(-n3cccn3)n2)cc1 ?
LMNA splice mod: inconclusive; HTT ATP protect: inactive; Luc counter: inactive; HttQ103 aggreg: inconclusive; ALDH1A1 inh: inactive

How did Cc1ccc2nc(NC(=O)CCCC(=O)O)sc2c1 do in these assays?
LMNA splice mod: inactive; HTT ATP protect: inactive; Luc counter: inactive; HttQ103 aggreg: inactive[9.22 µM]; ALDH1A1 inh: inactive

How did Cc1cccc(-c2ccc(C=Nc3c(C)n(C)n(-c4ccccc4)c3=O)o2)c1 do in these assays?
HPGD inh: inactive; LMNA splice mod: inactive; HTT ATP protect: inactive; Luc counter: inactive; HttQ103 aggreg: inactive; ALDH1A1 inh: 11µM

Results for O=C1C2C3C=CC(C3)C2C(=O)N1c1ccccc1 (configuration not stated) ?
HPGD inh: inactive; LMNA splice mod: inconclusive; HTT ATP protect: inactive; Luc counter: inactive; HttQ103 aggreg: inactive; ALDH1A1 inh: inactive

How did COc1ccc(CCC(=O)Nc2cccc(Cl)c2)cc1 do in these assays?
HPGD inh: inactive; LMNA splice mod: inactive; Luc counter: inactive; HttQ103 aggreg: inactive; ALDH1A1 inh: inactive

How did Oc1c(C(c2ccccc2)N2CCc3ccccc3C2)sc2ncnn12 (configuration not stated) do in these assays?
HPGD inh: 31.6µM; LMNA splice mod: inconclusive; HTT ATP protect: inactive[10 µM]; Luc counter: inactive; HttQ103 aggreg: inactive; ALDH1A1 inh: 7.08µM

How did Cc1cc(C(=O)N/N=C/c2cc(Br)ccc2OC(=O)c2ccc(Br)cc2)n[nH]1 do in these assays?
HPGD inh: inactive; LMNA splice mod: inconclusive; HTT ATP protect: inactive[10 µM]; Luc counter: inactive; HttQ103 aggreg: 10µM; ALDH1A1 inh: inactive

Results for Cc1ccc(-c2nc(C#N)c(NCCN3CCCCC3)o2)cc1 ?
HPGD inh: inconclusive; LMNA splice mod: inactive; HTT ATP protect: inactive; Luc counter: inactive; HttQ103 aggreg: inactive; ALDH1A1 inh: inconclusive

How did CC(C)(C)NC(=O)C1CN(S(=O)(=O)c2ccccc2)CCN1S(=O)(=O)c1ccccc1 (configuration not stated) do in these assays?
HPGD inh: inactive; LMNA splice mod: inactive; HTT ATP protect: inactive; Luc counter: inactive; HttQ103 aggreg: inactive; ALDH1A1 inh: inactive

Results for Cn1ncc2c(Nc3cccc(C(=O)O)c3)ncnc21 ?
HPGD inh: inactive; LMNA splice mod: inactive; HTT ATP protect: inactive; Luc counter: inactive; HttQ103 aggreg: inactive; ALDH1A1 inh: 13µM

What do the screens show for `Fc1ccccc1N1CCN(Cc2cnc(Cl)s2)CC1`?
LMNA splice mod: inconclusive; HTT ATP protect: inactive; Luc counter: inactive; HttQ103 aggreg: inactive; ALDH1A1 inh: inactive

How did CCOC(=O)c1c(NC(=O)/C=C/C(=O)O)sc(C)c1-c1ccc(F)cc1 do in these assays?
HTT ATP protect: inactive[10 µM]; HttQ103 aggreg: inactive[9.22 µM]; ALDH1A1 inh: 14µM

Results for Cc1c(Cl)c([N+](=O)[O-])nn1CCCC(=O)Nc1sc2c(c1C#N)CCC2 ?
HPGD inh: inconclusive; LMNA splice mod: inactive; HTT ATP protect: inactive[10 µM]; Luc counter: inactive; HttQ103 aggreg: inactive; ALDH1A1 inh: 13µM

How did O=C(CCS(=O)(=O)Cc1ccccc1)N1CCN(c2ccccc2)CC1 do in these assays?
HPGD inh: inactive; LMNA splice mod: inactive; HTT ATP protect: inactive[10 µM]; Luc counter: inactive; HttQ103 aggreg: inactive; ALDH1A1 inh: inconclusive
